CCT modulator = cytosolic chaperonin activity modulation. purified chaperonin ATPase assay, HTRF ADP detection, 30 min. activity change, % (no concentration beside the values), hits read low. 360,000 tested, 0.3% active. AID 651819; in the data active = activity change below about -30%
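TRiC (40 or 20 nM final, by batch activity) in 30 mM Tris pH 7.4, 100 mM KCl, 5 mM MgCl2, 1 mM DTT was treated with compound at 76 uM single dose, then 10 uM ATP, 30 min at 37 °C. ADP was read by HTRF Transcreener.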
VDR inh = blocks the human vitamin D receptor | P11473 | VDR-SRC2-3 peptide fluorescence polarization, 2 h | Potency, µM, without a hit: max response, negative = inhibition, actives largely listed as inhibitors | 400,000 tested, 0.93% active; note: potency is the fitted concentration of half-maximal effect
Target sequence (P11473 whole entry, looked up): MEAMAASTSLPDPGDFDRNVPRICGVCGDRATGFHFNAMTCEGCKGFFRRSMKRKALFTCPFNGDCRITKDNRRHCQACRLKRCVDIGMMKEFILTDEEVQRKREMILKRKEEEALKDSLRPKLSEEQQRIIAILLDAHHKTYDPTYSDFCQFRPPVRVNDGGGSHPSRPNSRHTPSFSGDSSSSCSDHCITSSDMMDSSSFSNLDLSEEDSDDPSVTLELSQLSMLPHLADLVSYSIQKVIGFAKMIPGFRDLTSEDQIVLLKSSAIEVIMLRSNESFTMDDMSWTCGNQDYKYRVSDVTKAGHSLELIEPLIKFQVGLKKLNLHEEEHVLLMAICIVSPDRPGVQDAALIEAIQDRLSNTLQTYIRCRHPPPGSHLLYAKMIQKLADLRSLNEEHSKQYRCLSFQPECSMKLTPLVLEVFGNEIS
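After 23 nl compound addition and a short centrifugation, plates sat for 2 hours at ambient temperature; polarization of fluorescence then indicated loss of VDR binding to peptide SRC2-3.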
G9a block = blocks human histone lysine methyltransferase G9a | AID 504332 | G9a H3K9 monomethylation, AlphaScreen, 2 h | Potency, µM (series often up to 102 µM), without a hit: top-dose activity, negative = inhibition, actives largely listed as inhibitors | 350,000 tested, 8.8% active; note: potency is the fitted concentration of half-maximal effect; nearly all actives have a fitted effect of over 75% in size
Target sequence (Q96KQ7 913-1193 limits assumed): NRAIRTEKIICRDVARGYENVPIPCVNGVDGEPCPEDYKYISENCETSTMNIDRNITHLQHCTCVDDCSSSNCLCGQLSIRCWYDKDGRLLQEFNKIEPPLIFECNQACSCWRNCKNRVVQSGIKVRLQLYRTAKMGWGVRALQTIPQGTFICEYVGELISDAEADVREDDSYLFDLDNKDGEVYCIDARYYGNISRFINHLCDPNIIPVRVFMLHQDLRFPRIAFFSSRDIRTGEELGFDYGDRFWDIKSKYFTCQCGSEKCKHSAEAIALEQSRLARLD
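G9a (20 nM) preincubated 15 min RT with compounds, then 500 nM biotinylated H3K9 peptide and 20 uM SAM added; 2 h RT reaction. Monomethyl-H3K9 product detected by AlphaScreen with anti-H3K9me1 antibody, streptavidin donor and anti-rabbit IgG acceptor beads.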
MmCpn inh = blocks the Methanococcus maripaludis chaperonin Mm-Cpn. purified Mm-Cpn ATPase, ADP Transcreener TR-FRET. Potency, µM (highest dose often 76.9 µM), for inactives: at the top dose activity, negative = inhibition, actives largely listed as inhibitors. 330,000 tested, 0.031% active. AID 504842; note: potency is the fitted concentration of half-maximal effect; nearly all actives have a fitted effect of over 80% in size
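TR-FRET (320 nm excitation; 590 and 665 nm emission) reports ADP made from 10 uM ATP by 25 nM enzyme; compounds were preincubated 10 min, reaction run 30 min, both at 37°C.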
Sfp inh = Sfp phosphopantetheinyl transferase inhibition. AID 1490. 310,000 tested, 3.5% active. Potency, µM, without a hit: largest response in the series, negative = inhibition, most hits filed as inhibitors. Q9F4F7. Biochemical Sfp PPTase activity, qHTS;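 note: the enzyme is Sfp with the accession as filed and its product quenches rhodamine fluorescence; potency is the fitted concentration of half-maximal effect; 0% = enzyme reaction without inhibitor and -100% = no enzyme wells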
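Fluorescence-quenching assay: 15 nM Sfp-PPTase preincubated 15 min at room temperature with compound, then 5 uM rhodamine-CoA and 12.5 uM BHQ-2-labelled YbbR peptide added. Fluorescence (ex 525/em 598 nm) read at start and after 30 min; difference gives rate.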
PLK1 PBD block = inhibitors of human PLK1 polo-box domain binding. P53350. Plk1 PBD binding of FITC phosphopeptide, fluorescence polarization. Potency, µM, for inactives: max response, negative = inhibition, hits mostly inhibitors. 360,000 tested, 2.8% active; note: potency is the fitted concentration of half-maximal effect; series mostly up to about 57 µM; nearly all actives have a fitted effect of over 65% in size
* = called active by the depositor; ? = inconclusive; · = not tested or not shown; [ ] = dose if it differs, or a comment. In the library only some 10% were active in any assay of this set; here they are far more common. Unless noted, calls come from the whole dose curve; as a rule, active = well fitted curve in the direction sought with a large enough effect; inconclusive = small, poorly fitted or top-dose-only effect, or another doubt; inactive = no such curve, though single readings can be large; an effect the other way counts as inactive or inconclusive. Unless noted, % is set by controls: 0 for no effect and ±100 for the full control effect.

SMILES | CCT modulator | VDR inh | G9a block | MmCpn inh | Sfp inh | PLK1 PBD block
CC(C)(C)c1cc(CN2CCCCC2)cc(C(C)(C)C)c1O | · | · | ? | 2% | 35µM* | ·
COc1cccc(NC(=O)NCc2ccccc2F)c1 | 1 | ? | -6% | -1% | 12% | 12µM*
Cc1ccc2cc(C3CC(c4ccco4)=NN3C(=O)CCCC(=O)O)c(Cl)nc2c1 (stereo unspecified) | 0 | -12% | · | 0% | -8% | 0%
O=C(NC1CC1)c1ccc(NC(=O)C2CCC2)cc1 | 0 | 79µM* | · | · | · | 19µM*
CCn1c(=O)c(=O)n(CC)c2cc(N3CCCCC3)c(NC(=O)c3cccc(OC)c3)cc21 | · | -5% | -35%[59 µM] | · | · | ·
CC(C)(C)OC(=O)N1CCC[C@H]1C(=O)NCc1ccc(Cl)cc1Cl | -2 | ? | 0% | 2% | 15% | 27µM*
O=C(NC[C@@H]1CCCCN1)c1cc(OCC(F)(F)F)ccc1OCC(F)(F)F | · | -2% | 21%[21.5 µM] | · | 22% | ·
CCc1ccc(C2c3c(n[nH]c3C)C(=O)N2c2ccc(C)cc2)cc1 (stereo unspecified) | · | -10% | -34%[59 µM] | · | · | ·
O=C(CSc1nnnn1Cc1ccccc1)N1CCN(c2ccccc2)CC1 | -37* | 0% | 45µM* | -1% | -3% | -6%
COc1cc(NC(=O)C2CCN(S(=O)(=O)c3ccc(N4CCCC4=O)cc3)CC2)cc(OC)c1 | -2 | -25% | 46% | 2% | 15% | 30µM*
O=C(Cn1c2ccccc2c(=O)c2ccccc21)Nc1cccc(F)c1 | 1 | ? | 13% | 2% | -18% | 11µM*
COc1ccccc1C(=O)N1CCC(N2CCN(c3ccccc3OC)CC2)CC1 | -2 | 2% | 7.9µM* | 0% | 89µM* | 6%
COc1cc2ccccc2cc1C(=O)Nc1ccc(Cl)c(-c2nc3ccccc3o2)c1 | · | -5% | -9%[59 µM] | · | · | ·
O=C(Nc1ccccc1F)Nc1cc(S(=O)(=O)N2CCOCC2)ccc1N1CCCC1 | 1 | -12% | ? | -9% | 0% | -3%
CC1/C(=C\c2ccc(Cl)cc2)C(=O)C2CC1C2(C)C (stereo unspecified) | 0 | -11% | 50%[59 µM] | -5%[15.4 µM] | -7% | 2%
O=C(Nc1ccc(Cl)cc1)Nc1ccccc1Sc1ncc([N+](=O)[O-])s1 | -1 | 10µM* | · | -1% | 50µM* | 8.4µM*
O=C(O)/C=C\C(=O)Nc1cccc(C(=O)Nc2cccc(O)c2)c1 | -5 | 5% | -3% | 0% | 3% | 24µM*
CC1=NN(c2cccc(F)c2)C(=O)/C1=C/c1ccc(N(C)C)cc1 | -2 | -4% | -16% | 3% | 14% | -1%
CC/C(=N/O)c1cnnc(SC)n1 | -5 | -13% | 19%[59 µM] | 1% | 1% | -13%
c1ccc(COc2ccc(OCCCN3CCCCC3)cc2)cc1 | 0 | -24% | 13µM* | 0% | -15% | -19%
CCCCn1c(NCc2cc(Cl)ccc2O)nc2ccccc21 | · | 18% | -23%[59 µM] | · | · | ·
CCOc1ccc(-c2cc(-c3nc(-c4ccc(C)cc4)no3)[nH]n2)cc1 | · | 11% | 12%[59 µM] | · | · | ·
CCc1ccc(NC(=O)CSc2nnc(-c3nonc3NC(C)=O)n2-c2ccccc2)cc1 | · | 1% | -27%[59 µM] | · | · | ·
COc1cccc(CNC(=O)c2cc3n(n2)CCCN(Cc2ccc(C)cc2)C3=O)c1OC | · | 8% | 10%[12.7 µM] | · | · | ·
N#Cc1c2c(c(=S)n(-c3ccccc3)c1N)CCCC2 | 3 | -17% | 8.9µM* | 0% | 32µM* | 2.7µM*
SMILES | CCT modulator | VDR inh | G9a block | MmCpn inh | Sfp inh | PLK1 PBD block
COc1ccc(CNc2ncc(-c3ccc(Cl)cc3)n2C)c(OC)c1OC | 3 | 2% | 71µM* | 1% | -12% | -2%
CCOC(=O)c1ccc(NC(=O)C2=C(C)Nc3nc(SCc4ccc(Cl)cc4)nn3C2c2ccc(C)cc2)cc1 (stereo unspecified) | · | -1% | 7%[59 µM] | · | · | ·
CC1(c2ccc([N+](=O)[O-])cc2)NC(=O)N(CC(=O)Nc2ccc(N3CCCCC3)cc2)C1=O (stereo unspecified) | -1 | -23% | 11µM* | -22% | · | -7%
Cc1ccc(-n2cnc3cc(NCc4cccs4)ccc32)cc1 | -1 | -7% | ? | -10% | ? | -10%
Cc1ccccc1-c1nn2c(=O)cc(CN3CCN(S(=O)(=O)c4ccc(Cl)cc4)CC3)nc2s1 | · | 10% | -17%[59 µM] | · | · | ·
C=CCSc1nc2[nH]ncc2c(=O)[nH]1 | 1 | -15% | 14% | 1% | 21% | 30µM*
COc1ccc(S(=O)(=O)Nc2ccc(-c3cn4c(C)csc4n3)cc2)cc1 | · | -3% | ? | · | · | ·
O=C(Nc1ccc2c(c1)OCO2)[C@@H]1[C@@H]2C(=O)N(C3CCCCC3)C(=O)[C@@H]2C2c3ccccc3C=CN21 (stereo partly specified) | · | · | 10µM* | -3% | -12% | ·
CCCCCOc1ccc(Cn2c(=O)oc3ccccc32)cc1 | · | 2% | 24%[59 µM] | · | · | ·
COc1ccc2c(c1)O[C@H](c1ccc3c(c1)OCO3)[C@@H](OC(=O)NCCOc1ccccc1)C2=O | · | -2% | · | · | 4% | ·
COc1cc(NC(=O)Cc2c(C(=O)O)c(C)cn2C)cc(OC)c1 | · | -14% | -5%[59 µM] | · | · | ·
CC1Cc2ccccc2N1C(=O)CSc1ccccc1 (stereo unspecified) | 0 | -3% | 78%[59 µM] | -1% | -20% | -10%
CC(=O)c1cc(-c2ccccc2)n(CCC(=O)NC(C)c2ccccc2)c1C (stereo unspecified) | · | 19% | -34%[59 µM] | · | · | ·
O=C(CCCN=C1NS(=O)(=O)c2ccccc21)OCc1ccccc1 | 0 | -6% | 45µM* | 3% | · | 1%
Cc1ccccc1Oc1nc2ccccn2c(=O)c1/C=C(\C#N)C(=O)Nc1c(C)n(C)n(-c2ccccc2)c1=O | -1 | ? | -9% | -1% | 7% | -6%
CC(=O)[C@H]1[C@H]([C@H](O)[C@H](O)CO)O[C@](O)(C(=O)O)C[C@@H]1O | 0 | -8% | 0.5µM* | -4% | · | 4%
O=C1CC(/C=C/c2ccncc2)=Nc2ccccc2N1 | 2 | -18% | 40µM* | 1% | 4% | -1%
Cc1sc2c(c1C)c(=O)n(-c1cccc(C(F)(F)F)c1)c(=O)n2Cc1ccccc1C#N | · | 0% | 24%[59 µM] | · | · | ·
CN(C)c1ccc(/C=N/NC(=O)c2ccccc2O)o1 | 0 | ? | 28µM* | 2% | 16µM* | -12%
S=c1[nH]nc(C2CCCCC2)n1/N=C/C(Cl)=C\c1ccccc1 | -2 | -26% | 25µM* | 3% | 3% | -23%
COc1cccc(CN2CCc3nc(Nc4ccc5c(c4)OCCO5)ncc3C2)c1OC | · | 9% | ? | · | · | ·
